Most compounds without a hit are left out; they make up all but 6.6% or so of the library.
SW480 rereplic – induces DNA re-replication in SW480 colon adenocarcinoma cells; SW480 DNA re-replication, Hoechst DNA content imaging, 48 h; Potency, µM (doses to about 46.1 µM), usual class: activators; 1.8% of 340,000 active; AID 624297; further: nearly all actives have a fitted effect of over 55% in size
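Image-based DNA-content assay: after two days of treatment, nuclei were labelled with the DNA dye Hoechst and imaged, and hits were compounds raising the count of nuclei showing high fluorescence intensity.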
KB-V1 cytotox – kills drug-selected multidrug resistant KB-V1 cells; KB-V1 MDR cells viability, CellTiter-Glo, 72 h; Potency, µM (highest dose often 46.1 µM), actives largely listed as cytotoxic; 3.4% of 400,000 active; further: nearly all actives have a fitted effect of over 60% in size
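Luminescent ATP read-out (CellTiter-Glo, 10 min) measures survival of drug-selected KB-V1 MDR cells after 72 h, 37 degrees C compound exposure. Medium: phenol-red-free DMEM, 10% FBS. Values from fitted concentration-response curves.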
PTAP TSG101 blk – blocks PTAP/TSG101 interaction to inhibit HIV-1 budding. Q99816. Fluorescence polarization, FITC-PTAP peptide / Tsg101 binding. Potency, µM (highest dose often 115 µM), actives largely listed as inhibitors. 340,000 tested, under 10 active. AID 493005; active means well fitted inhibition curve with a large enough effect in the main read-out, with a control signal flat, not every such curve was filed as active; inconclusive means small, poorly fitted or top-dose-only effect, or effect the other way, or a change in a side signal; inactive means no such curve, though single readings can be large or run the other way
Target sequence (Q99816 whole entry, looked up): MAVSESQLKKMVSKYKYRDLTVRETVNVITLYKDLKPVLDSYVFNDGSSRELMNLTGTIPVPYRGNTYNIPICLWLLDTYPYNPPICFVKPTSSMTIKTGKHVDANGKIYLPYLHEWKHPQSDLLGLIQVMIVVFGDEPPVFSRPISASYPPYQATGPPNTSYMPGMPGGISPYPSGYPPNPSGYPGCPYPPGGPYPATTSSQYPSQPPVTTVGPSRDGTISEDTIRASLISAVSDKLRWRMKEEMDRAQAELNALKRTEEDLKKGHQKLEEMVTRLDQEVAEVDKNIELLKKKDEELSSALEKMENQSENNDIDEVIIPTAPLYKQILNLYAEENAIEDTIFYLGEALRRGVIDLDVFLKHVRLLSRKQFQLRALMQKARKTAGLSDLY
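Fluorescence polarization binding of Tsg101 binding domain (10 uM final) to FITC-labeled PTAP peptide (50 nM final) in HEPES pH 7.5 buffer with NaCl, Tween 20, EDTA, TCEP. Compounds added before peptide; binding 20 min at RT.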
MCF10A rereplic – DNA re-replication induction in MCF 10a cells. MCF 10A DNA re-replication, Hoechst nuclear intensity, 48 h. Potency, µM (doses to about 46.1 µM), most hits filed as activators. 2.9% of 350,000 active. AID 624296; further: nearly all actives have a fitted effect of over 50% in size
RGS4 inhibitor – inhibitors of human regulator of G protein signaling 4; P49798; Potency, µM (top dose mostly 114 µM), hits mostly inhibitors; 0.039% of 390,000 active; Transcreener GDP fluorescence polarization, RGS4-accelerated GTP hydrolysis; further: nearly all actives have a fitted effect of over 75% in size
Target sequence (P49798 whole entry, looked up): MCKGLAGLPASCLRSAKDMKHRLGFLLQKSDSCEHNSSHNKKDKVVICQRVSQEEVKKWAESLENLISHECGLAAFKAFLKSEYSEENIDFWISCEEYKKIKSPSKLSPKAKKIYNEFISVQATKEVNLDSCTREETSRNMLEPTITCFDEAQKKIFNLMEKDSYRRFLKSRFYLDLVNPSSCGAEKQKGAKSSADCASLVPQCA
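MLSMR compounds (23 nl, pin-transferred) preincubated 10 min at room temperature with a 500nM (2x) first reagent, then RGS4 at 900nM (2x) plus Transcreener GDP mix added; fluorescence polarization (620/688 nm) read before and after 90 min at 30 °C.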
KB-3-1 tox – kills parental KB-3-1 adenocarcinoma cells | Potency, µM (titrated, usually from 46.1 µM), hits mostly cytotoxic | AID 1347075 | 1.4% of 400,000 active | KB-3-1 viability, CellTiter-Glo ATP luminescence, 72 h; further: nearly all actives have a fitted effect of over 60% in size
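Screening of KB-3-1 cells (DMEM, 10% FBS, phenol-red free) ran from lowest to highest compound concentration; after 72 h at 37 °C viability was read luminescently and curves fitted.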
A number is an active result; - = inactive; ? = inconclusive; . = no result given; ! = a repeat was not active; [ ] = dose if it differs, or a comment. Unless noted, the call rests on the fitted dose curve; in most records, active means well fitted curve in the direction sought with a large enough effect; inconclusive means small, poorly fitted or top-dose-only effect, or another doubt; inactive means no such curve, though single readings can be large; an effect the other way counts as inactive or inconclusive.

SMILES	SW480 rereplic	KB-V1 cytotox	PTAP TSG101 blk	MCF10A rereplic	RGS4 inhibitor	KB-3-1 tox
CCOC(=O)c1c(NC(=O)CSc2cn(CCNC(=O)c3ccc(OC)c(OC)c3)c3ccccc23)sc2c1CCCC2	.	-	.	.	-	-
O=C(NN1CCOCC1)c1cccc2ccccc12	-	?	-	-	?	-
O=C(NCc1cccnc1)/C(=C\c1ccc(-c2ccc(Br)cc2)o1)S(=O)(=O)c1ccccc1	15µM	7.3µM	-	7.3µM	?	?
Cc1c(N)cc[n+](CC(=O)c2ccccc2)c1C	?	?	-	-	-	5.2µM
Cc1cc(C)c2c(N)c(C(=O)c3ccccc3)oc2n1	-	?	.	?	-	-
COc1ccccc1N(C)S(=O)(=O)c1ccc(C(=O)Nc2cc(OC)c(OC)c(OC)c2)cc1	?	?	-	?	-	16µM
CCOc1ccc(NS(=O)(=O)c2cccc(C(=O)N3CCN(C/C=C/c4ccccc4)CC3)c2)cc1	-	6.5µM	-	?	-	18µM
CO/N=C/C(=N\Nc1ccc(OC)cc1)C(=O)c1ccc(OC)cc1	?	12µM	-	-	-	?
COC(=O)c1cc(OC)c(OC)cc1NC(=O)c1ccc(C)cc1	-	3.3µM	-	-	-	-
CCc1cccc2sc(N3CCN(C(=O)C4CC4)CC3)nc12	.	.	.	.	-	.
Cc1ccc(-n2nnnc2CNC(=O)c2ccc(Br)o2)cc1C	-	-	-	-	-	-
Clc1ccsc1-c1csc(-c2cccnc2)n1	?	?	-	-	-	20.6µM
COc1cc(/C=N/NC(=O)Nc2cccc3nsnc23)cc(OC)c1OC	?	-	-	3.3µM	-	-
COc1cc(/C=C(\C#N)C(=O)Nc2nnc(C(F)(F)F)s2)ccc1OCc1ccc(C(F)(F)F)cc1C(F)(F)F	.	.	.	.	19µM	.
CN1CC=C2C(C#N)=C(N)C(C#N)(C#N)[C@H](c3cccs3)[C@H]2C1	-	-	?	-	-	-
CC(C)CCNC(=O)c1cccc(-n2cnc3cccnc32)c1	.	-	.	.	-	-
O=C(c1ccc(S(=O)(=O)N2CCOCC2)cc1)N1CCN(c2cccc(Cl)c2)CC1	-	15µM	.	-	-	-
CCC(CC)c1nn2c(=O)cc(COc3ccc(NC(=O)c4cccc(C)c4)cc3)nc2s1	.	-	.	.	-	-
O=C(Nc1sc2c(c1C(=O)O)CCCC2)c1cccs1	-	-	-	-	-	?
CCOC(=O)CSC1=C(C#N)C(c2ccc(C)cc2)C(C(=O)OC)C(=O)N1 (centres undefined)	-[9.22 µM]	-	-	-	-	-
CC(C)c1ccc2nc3sc(C(=O)N4CCc5ccccc5C4)c(N)c3cc2c1	-	-	?	?	-	-
COC(=O)c1[nH]c2ccccc2c1NC(=O)CN1CCCCCC1	-	-	-	-	-	-
N#Cc1c(Nc2ccccc2)[n+]([O-])c2ccc(Cl)cc2[n+]1[O-]	2.91µM	-	-	-	?	?
COc1ccc(CCNc2nc(-c3ccc(C)cc3)cc(C(F)F)n2)cc1OC	.	-	.	.	-	-
CC(Oc1ccc(Cl)cc1Cl)C(=O)Nc1ccncc1 (centres undefined)	-[9.22 µM]	9.2µM	-	?	-	-
SMILES	SW480 rereplic	KB-V1 cytotox	PTAP TSG101 blk	MCF10A rereplic	RGS4 inhibitor	KB-3-1 tox
CCNC(=O)CC1C(=O)N(c2ccc(C)cc2)C(=O)N1Cc1ccc(C)cc1 (centres undefined)	.	-	.	.	-	-
CCNC(=S)N(Cc1cc2cccc(C)c2[nH]c1=O)C1CCCC1	-	18µM	-	-	-	?
O=[N+]([O-])c1cc(CN2CCN(c3cccc(C(F)(F)F)c3)CC2)c2cccnc2c1O	?	?	-	-	-	3.66µM
Cc1ccccc1-c1nnc(SCC(=O)N2CCCc3ccccc32)o1	.	-	.	.	-	-
Cc1ccc(CN2C(=O)C3(SCC(=O)N3c3ccc(C)c(C)c3)c3ccccc32)cc1 (centres undefined)	.	18µM	.	.	-	21µM
Cc1cccc(N2CCN(C(=O)CCCn3c(=O)c4cccn4c4cccnc43)CC2)c1C	-	?	-	?	-	-
Cc1ccc(N2CCN(C(=O)c3cccc([N+](=O)[O-])c3)CC2)cc1Cl	-	-	-	-	-	-
Cc1cc(C(=O)NNc2ccccc2F)no1	-	-	-	9.2µM	-	-
O=C(COC(=O)c1cccs1)NCCN1C(=O)CSC1=O	-	-	-	-	-	-
Cc1ccc(-c2cc3ncc(C(=O)c4cc([N+](=O)[O-])ccc4O)cn3n2)cc1	.	-	.	.	-	16.4µM
Cc1cccc(-n2ncc3c(NCc4ccccc4)ncnc32)c1	16.4µM	6.51µM	-	6.51µM	-	3.26µM
c1ccc(C[n+]2c(-c3ccccc3)csc2Nc2ccccc2)cc1	-	16µM	-	-	-	21µM
COc1cccc(/C=C2\SC(=S)N(CCC(=O)N3CCCCC3)C2=O)c1	-	-	-	10µM	-	?
S=C(NCCN1CCOCC1)N1CCN(c2cccc(Cl)c2)CC1	-	4.6µM	-	-	?	?
Cc1cc(C)c2c(=O)[nH]c(=O)n(Cc3ccccc3)c2n1	-	13µM	-	-	-	-
COc1ccc(-n2nc3c(N4CCCC(C(=O)NCCc5ccc(C)cc5)C4)nnc(C)c3c2C)cc1 (centres undefined)	.	?	.	.	-	?
CCN(CC)CCCNC(=O)c1ccc2c(c1)sc1nc(-c3ccc(C)cc3)cn12	.	?	.	.	-	16.4µM
CCc1ccc(N2C(=O)CSC23C(=O)N(Cc2cccc(F)c2)c2ccccc23)cc1 (centres undefined)	.	12µM	.	.	-	?
Cc1cccc(CS(=O)(=O)c2nnc([C@H](Cc3ccccc3)NC(=O)OC(C)(C)C)o2)c1	?	?	-	3.3µM	?	?
Cc1ccc(C(=O)COc2nc(C)cc(C)c2C#N)cc1	?	10µM	-	?	-	-
COC(=O)c1ccc2c(=O)n(CCCCCC(=O)N3CCN(c4cccc(C)c4C)CC3)c(=O)[nH]c2c1	.	-	.	.	-	-
COc1cc(-c2cc3n(C)c(C)c(CCC(=O)NC4CCC(C)CC4)c(=O)n3n2)cc(OC)c1OC (centres undefined)	.	.	.	.	-	.
O=C(Nc1nnc(SCC(=O)N2CCCCC2)s1)c1cccs1	-	21µM	-	-	-	-
CCOc1ccc(S(=O)(=O)n2cc(-c3ccc(F)cc3)c(N)n2)cc1	-	16µM	-	-	-	-
Cc1ccc(NC(=O)CN(C)S(=O)(=O)c2cccs2)cc1F	-	14.6µM	-	-	-	?
CC(C)c1ccc(NC(=O)CCNS(=O)(=O)c2ccc3c(c2)oc(=O)n3C)cc1	.	?	.	.	-	-
Cc1nn2c(=O)cc(COC(=O)c3ccc(NC(=O)CCc4ccccc4)cc3)nc2s1	.	.	.	.	-	.
COc1ccc(OC)c(NC(=O)CS(=O)(=O)c2ccccc2)c1	-	18µM	-	-	-	-
